Test systems include HCT-15 colon; HT29 colon; SNB-75 CNS; SNB-19 CNS; U251 CNS; PC-3 prostate; SK-MEL-5 melanoma; UACC-62 melanoma; LOX IMVI melanoma; SK-MEL-28 melanoma; SK-MEL-2 melanoma; EKVX NSCLC; UO-31 renal; TK-10 renal; ACHN renal; CAKI-1 renal; A498 renal; CCRF-CEM leukemia; MOLT-4 leukemia.
What all share (assay): NCI-60 one-dose screen, 48 h (100 = growth as untreated, 0 = no growth, -100 = all killed)
Holding throughout (details): 10 µM

About 83,000 compounds went through this panel and 20% of them were active in at least one assay; those are over-represented in the sample as a whole.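 Cells were grown in 96-well plates and exposed to the test compound at a single concentration for 48 hours; results are reported as percent growth, with values below 10 considered active.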 Unmarked numbers belong to inactive results. Activity calls are given as the source filed them.

Regarding `CCC(CCNc1cc(OC)cc2cccnc12)CN1C(=O)c2ccccc2C1=O` (configuration not stated), the growth is 93.1% with HCT-15 colon; 105% with HT29 colon; 84% with SNB-75 CNS; 103% with SNB-19 CNS; 102% with U251 CNS; 89.2% with PC-3 prostate. For the same compound, the growth in the experiment with SK-MEL-5 melanoma is 105%; in the experiment on UACC-62 melanoma it was 97.5%; in the experiment with LOX IMVI melanoma, 90.6%; in the experiment with SK-MEL-28 melanoma it was 117%; in the experiment on SK-MEL-2 melanoma it was 108%; in the experiment with EKVX NSCLC, 95.5%. Moreover, the growth in the experiment on UO-31 renal was 94.7%; in the experiment on TK-10 renal, 119%; with ACHN renal it was 102%; in the experiment with CAKI-1 renal, 92.8%; in the experiment on A498 renal, 117%; with CCRF-CEM leukemia it was 99.3%. The growth with MOLT-4 leukemia was 108%.
Regarding `CNC(=O)c1cc(Oc2ccc(NC(=O)Nc3ccc(Cl)c(OC(C)C)c3)c(F)c2)ccn1`, the growth is 41.4% in the experiment with HCT-15 colon; 41.6% with HT29 colon; 75.3% in the experiment with SNB-75 CNS; 66.3% with SNB-19 CNS; 58.8% with U251 CNS; 32.4% with PC-3 prostate. The growth in the experiment with SK-MEL-5 melanoma was 4.12% (active); in the experiment with UACC-62 melanoma it was 34.2%; in the experiment on LOX IMVI melanoma, 45.2%; in the experiment with SK-MEL-28 melanoma, 70.7%; in the experiment on SK-MEL-2 melanoma, 50.2%; in the experiment on EKVX NSCLC, 34.8%. Further, the growth in the experiment with UO-31 renal is 45.2%; in the experiment with TK-10 renal it was 66.7%; in the experiment on ACHN renal, 41.9%; with CAKI-1 renal, 64.1%; in the experiment on A498 renal, 48.7%; with CCRF-CEM leukemia it was 46.8%. In addition, in the experiment with MOLT-4 leukemia, the growth was 30.9%.
In the case of `COCc1cc2c(cc1Br)OCO2`, the growth was 100% with HCT-15 colon; 106% in the experiment on HT29 colon; 87.1% in the experiment with SNB-75 CNS; 105% in the experiment on SNB-19 CNS; 99.1% with U251 CNS; 86.8% in the experiment with PC-3 prostate. For the same compound, the growth in the experiment with SK-MEL-5 melanoma is 107%; in the experiment with UACC-62 melanoma, 100%; in the experiment on LOX IMVI melanoma, 95.6%; in the experiment on SK-MEL-28 melanoma, 99.1%; in the experiment on SK-MEL-2 melanoma, 96.7%; in the experiment with EKVX NSCLC it was 102%. In addition, the growth in the experiment with UO-31 renal is 84.6%; in the experiment on TK-10 renal it was 95.7%; in the experiment with ACHN renal, 101%; in the experiment on CAKI-1 renal it was 95%; in the experiment with A498 renal it was 91.2%; in the experiment on CCRF-CEM leukemia, 71.9%. Besides, the growth in the experiment with MOLT-4 leukemia was 107%.
On to `O=C(c1ccccc1)C(Nc1ccccc1)c1ccccc1` (configuration not stated), for which the growth in the experiment on HCT-15 colon is 97.8%; in the experiment on HT29 colon, 86.4%; with SNB-75 CNS, 79.6%; with SNB-19 CNS, 101%; with U251 CNS it was 89.6%; with PC-3 prostate, 75.5%. Moreover, the growth in the experiment on SK-MEL-5 melanoma was 85.6%; with UACC-62 melanoma it was 74.9%; with LOX IMVI melanoma, 86%; in the experiment with SK-MEL-28 melanoma, 99%; in the experiment on SK-MEL-2 melanoma it was 90.9%; in the experiment with EKVX NSCLC it was 86.2%. The growth in the experiment with UO-31 renal is 66.9%; in the experiment on TK-10 renal, 93.6%; with ACHN renal, 89.2%; in the experiment with CAKI-1 renal, 87.3%; in the experiment with A498 renal, 94.6%; in the experiment with CCRF-CEM leukemia, 94.1%. Moreover, the growth with MOLT-4 leukemia is 90.8%.
As for `COc1ccc(COC(=O)CC(C)C)cc1`, the growth is 105% in the experiment on HCT-15 colon; 96.1% in the experiment on HT29 colon; 91.9% with SNB-75 CNS; 103% in the experiment on SNB-19 CNS; 92.7% with U251 CNS; 94.4% with PC-3 prostate. In addition, the growth in the experiment on SK-MEL-5 melanoma was 93.4%; in the experiment on UACC-62 melanoma it was 99.3%; in the experiment on LOX IMVI melanoma it was 97.1%; in the experiment with SK-MEL-28 melanoma it was 110%; with SK-MEL-2 melanoma, 101%; in the experiment with EKVX NSCLC, 101%. Besides, the growth with UO-31 renal is 93.5%; with TK-10 renal, 90.6%; in the experiment on ACHN renal, 105%; in the experiment with CAKI-1 renal, 98.7%; in the experiment on A498 renal, 117%; in the experiment on CCRF-CEM leukemia, 102%. For the same compound, the growth with MOLT-4 leukemia was 98.8%.
With `CCN(CC)CCOC(=O)c1ccc(NC(=O)Nc2cccc(Cl)c2)cc1`, the growth in the experiment with HCT-15 colon was 95.6%; with HT29 colon, 96.3%; with SNB-75 CNS, 81.8%; in the experiment on SNB-19 CNS, 108%; in the experiment on U251 CNS, 96.5%; in the experiment with PC-3 prostate it was 94.7%. The growth in the experiment on SK-MEL-5 melanoma was 101%; with UACC-62 melanoma, 102%; in the experiment with LOX IMVI melanoma, 94.6%; in the experiment with SK-MEL-28 melanoma it was 106%; with SK-MEL-2 melanoma, 94.7%; in the experiment on EKVX NSCLC, 99.2%. The growth was 92.5% in the experiment on UO-31 renal; 96.1% with TK-10 renal; 108% in the experiment with ACHN renal; 96.8% in the experiment with CAKI-1 renal; 79.5% in the experiment on A498 renal; -4.69% (active) in the experiment with CCRF-CEM leukemia. Further, the growth in the experiment with MOLT-4 leukemia is 84.9%.
For `CNC(=O)c1cc(Oc2ccc(NC(=O)Nc3ccc(Cl)c(OC4CCCCC4)c3)c(F)c2)ccn1`, the growth in the experiment with HCT-15 colon is 37.7%; in the experiment on HT29 colon, 48.1%; in the experiment with SNB-75 CNS, 51.5%; in the experiment with SNB-19 CNS it was 41.2%; with U251 CNS, 38.8%; in the experiment on PC-3 prostate, 16.6%. The growth in the experiment on SK-MEL-5 melanoma is 15.6%; in the experiment on UACC-62 melanoma, 32.2%; in the experiment on LOX IMVI melanoma it was 42.3%; in the experiment on SK-MEL-28 melanoma, 75.4%; in the experiment on SK-MEL-2 melanoma it was 55.3%; in the experiment on EKVX NSCLC, 27.7%. Besides, the growth in the experiment with UO-31 renal is 43.1%; with TK-10 renal, 51.9%; with ACHN renal it was 29.8%; in the experiment on CAKI-1 renal, 41.9%; in the experiment with A498 renal, 57.5%; with CCRF-CEM leukemia it was 35.4%. Also, in the experiment with MOLT-4 leukemia, the growth was 24.1%.
As to `NC1CCC(Nc2nc(NCc3cc(Cl)ccc3O)c3ncn(C4CCCC4)c3n2)CC1` (configuration not stated), the growth with HCT-15 colon is -10.1% (active); in the experiment on HT29 colon, -16.9% (active); in the experiment on SNB-75 CNS, -85.8% (active); with SNB-19 CNS, 9.87% (active); in the experiment with U251 CNS, -22.8% (active); in the experiment on PC-3 prostate, -8.24% (active). Besides, the growth in the experiment with SK-MEL-5 melanoma was -93.7% (active); with UACC-62 melanoma, -58.8% (active); in the experiment on LOX IMVI melanoma, -73.7% (active); with SK-MEL-28 melanoma, -44.7% (active); in the experiment on SK-MEL-2 melanoma, -73.7% (active); in the experiment with EKVX NSCLC, -18.7% (active). The growth in the experiment on UO-31 renal is 1.65% (active); in the experiment on TK-10 renal, -3.98% (active); in the experiment with ACHN renal it was -5.98% (active); with CAKI-1 renal, 9.61% (active); with A498 renal it was -67.1% (active); in the experiment on CCRF-CEM leukemia, -0.96% (active). Further, the growth in the experiment on MOLT-4 leukemia is -15.5% (active).

Source of the values: PubChem BioAssay (NCI).
